Reference: the antibiotic and cytotoxicity screens of Wong et al. (2023)
Screen size: about 39,000 compounds; about 1,500 (3.8%) were called active. This is one part of a sample in which actives are shown more often than they occur.

These compounds were tested on HSkMC (human skeletal muscle cells) (assay: cytotoxicity call (relative viability < 0.9)). Conditions: 10 µM.

Compound | cytotoxicity call
Cc1ccc(S(=O)(=O)N(C)C[C@@H]2Oc3ccc(NC(=O)Nc4ccc(C(F)(F)F)cc4)cc3CC(=O)N([C@@H](C)CO)C[C@H]2C)cc1 | active
C[C@H](CO)N1C[C@H](C)[C@@H](CN(C)Cc2ccc(Cl)c(Cl)c2)Oc2ccc(NC(=O)Nc3ccc(F)cc3)cc2C1=O | inactive
O=C(C[C@@H]1C[C@@H]2c3cc(NS(=O)(=O)c4ccc(F)cc4)ccc3O[C@@H]2[C@H](CO)O1)NCc1ccc(Oc2ccccc2)cc1 | inactive
COc1cccc(S(=O)(=O)Nc2ccc3c(c2)OC[C@@H](C)N(C(=O)Cc2cccnc2)C[C@H](C)[C@@H](OC)CN(C)C3=O)c1 | inactive
C=CC[C@H](CC(=O)N(CCO)Cc1ccccc1)C(=O)N[C@H](COC(=O)[C@@H](CC=C)CC(=O)OC(C)(C)C)Cc1c[nH]c2ccccc12 | inactive
Cc1ccc(C(=O)Nc2ccc(Oc3cc4cnn(C)c4cc3-c3cn[nH]c3)c(F)c2)c(=O)n1-c1ccc(F)cc1 | active
Cc1noc(C)c1S(=O)(=O)N(C)C[C@@H]1OCCCC[C@@H](C)Oc2ccc(NC(=O)Nc3ccc(F)cc3)cc2C(=O)N([C@@H](C)CO)C[C@H]1C | inactive
COc1ccc(C#Cc2ccc([C@@H]3[C@@H](CO)N4CCCCN(S(=O)(=O)c5cn(C)cn5)C[C@H]34)cc2)cc1 | active
N=C1NC(=O)CS1 | inactive
C[C@H]1CN([C@@H](C)CO)C(=O)c2cccc(NC(=O)Nc3ccccc3)c2O[C@H]1CN(C)S(C)(=O)=O | inactive
Cc1ccc(S(=O)(=O)Nc2ccc3c(c2)C(=O)N([C@@H](C)CO)C[C@H](C)[C@@H](CN(C)Cc2ccc(C(F)(F)F)cc2)OCCCC[C@H](C)O3)cc1 | active
C[C@@H]1CCCCO[C@H](CN(C)C(=O)c2ccccc2)[C@H](C)CN([C@H](C)CO)C(=O)c2cc(NS(=O)(=O)c3ccc(Cl)cc3)ccc2O1 | inactive
NC(=O)c1ncn([C@@H]2O[C@H](CO)[C@@H](O)[C@H]2O)n1 | inactive
C[C@@H]1CN([C@@H](C)CO)C(=O)c2cc(NC(=O)Cc3cn(C)c4ccccc34)ccc2O[C@H]1CN(C)Cc1ccc(C(=O)Nc2ccccc2N)cc1 | inactive
C[C@H]1CN([C@@H](C)CO)C(=O)Cc2cc(NC(=O)Nc3ccc(C(F)(F)F)cc3)ccc2O[C@@H]1CN(C)S(=O)(=O)c1ccc(Cl)cc1 | inactive
C[C@H](CO)N1C[C@H](C)[C@H](CN(C)C(=O)Nc2ccc(C(F)(F)F)cc2)Oc2c(NC(=O)Nc3ccc4c(c3)OCO4)cccc2C1=O | inactive
C[C@H](CO)N1C[C@H](C)[C@H](CN(C)C(=O)Nc2cccc3ccccc23)Oc2ccc(NC(=O)Nc3ccc4c(c3)OCO4)cc2CC1=O | inactive
C[C@@H]1CCCCO[C@@H](CN(C)Cc2ccc3c(c2)OCO3)[C@@H](C)CN([C@@H](C)CO)C(=O)c2cc(NC(=O)Nc3cccc4ccccc34)ccc2O1 | inactive
C[C@H]1CN([C@@H](C)CO)C(=O)Cc2cc(NC(=O)Nc3cccc4ccccc34)ccc2O[C@H]1CN(C)C(=O)Nc1cccc2ccccc12 | inactive

Compound | cytotoxicity call
C[C@H](CO)N1C[C@H](C)[C@@H](CN(C)Cc2ccc(Cl)c(Cl)c2)Oc2c(NC(=O)Nc3ccc4c(c3)OCO4)cccc2C1=O | active
Cc1cc(C)nc(SCC(=O)NN)n1 | inactive
C[C@@H]1CN([C@H](C)CO)C(=O)Cc2cc(NS(=O)(=O)c3cccs3)ccc2O[C@@H]1CN(C)Cc1ccc(Oc2ccccc2)cc1 | active
COc1ccc(CN(C)C[C@H]2OCCCC[C@@H](C)Oc3ccc(NS(=O)(=O)c4ccc(OC)cc4)cc3C(=O)N([C@H](C)CO)C[C@H]2C)cc1 | inactive
C[C@@H]1CN([C@@H](C)CO)S(=O)(=O)c2ccc(C#CCN(C)C)cc2O[C@@H]1CN(C)C(=O)CN(C)C | inactive
Cc1noc(C)c1NC(=O)Nc1ccc2c(c1)C(=O)N([C@@H](C)CO)C[C@H](C)[C@H](CN(C)C(=O)Nc1ccc(C(F)(F)F)cc1)O2 | inactive
C[C@H]1CN([C@@H](C)CO)C(=O)c2cc(NC(=O)Cc3cn(C)c4ccccc34)ccc2O[C@@H]1CN(C)Cc1ccc(Cl)c(Cl)c1 | active
C[C@H]1CN([C@@H](C)CO)C(=O)c2cccc(NC(=O)Nc3ccc(C(F)(F)F)cc3)c2O[C@H]1CN(C)S(=O)(=O)c1ccc(Cl)cc1 | active
C[C@H]1CN([C@@H](C)CO)C(=O)Cc2cc(NC(=O)Cc3cn(C)c4ccccc34)ccc2O[C@@H]1CN(C)Cc1ccc(C(=O)Nc2ccccc2N)cc1 | inactive
C[C@H]1CCCCO[C@@H](CN(C)Cc2ccc(C(F)(F)F)cc2)[C@@H](C)CN([C@@H](C)CO)C(=O)c2cc(NC(=O)NC3CCCCC3)ccc2O1 | active
C[C@@H]1O[C@H](O[C@H]2[C@H](OC(=O)[C@]34CCC(C)(C)C[C@@H]3C3=CC[C@@H]5[C@@]6(C)CC[C@H](O[C@@H]7O[C@@H](C)[C@H](O[C@@H]8OC[C@@H](O)[C@H](O)[C@H]8O)[C@@H](O)[C@H]7O)C(C)(C)[C@@H]6CC[C@@]5(C)[C@]3(C)C[C@@H]4O)OC[C@H](O)[C@H]2O)[C@H](O)[C@H](O)[C@H]1O[C@@H]1O[C@H](CO)[C@@H](O)[C@H](O)[C@H]1O | inactive
C[C@H]1CN([C@@H](C)CO)C(=O)Cc2cc(NC(=O)Nc3cccc4ccccc34)ccc2O[C@@H]1CN(C)C(=O)Nc1ccccc1 | inactive
C[C@H]1CCCCO[C@@H](CN(C)Cc2ccccc2)[C@@H](C)CN([C@@H](C)CO)C(=O)c2cc(NC(=O)Nc3ccc(C(F)(F)F)cc3)ccc2O1 | active
O=C(O)CN1C(=O)c2cccc3cccc(c23)C1=O | inactive
C[C@H]1CN([C@@H](C)CO)C(=O)c2cc(NC(=O)Nc3ccc(C(F)(F)F)cc3)ccc2O[C@H]1CN(C)S(=O)(=O)c1ccc(Cl)cc1 | inactive
COc1ccc([Si](C)(C)[C@@H]2[C@@H](CCO)O[C@]3(C(=O)N(Cc4ccc(N5C(=O)c6ccccc6Oc6ccccc65)cc4)c4ccccc43)[C@H]2C)cc1 | inactive
COc1ccc([Si](C)(C)[C@@H]2[C@@H](CC(=O)N3Cc4ccccc4C[C@H]3CO)O[C@]3(C(=O)N(Cc4ccc(N5CCC5=O)cc4)c4ccccc43)[C@H]2C)cc1 | inactive
Cc1ccc(S(=O)(=O)Nc2ccc3c(c2)C(=O)N([C@H](C)CO)C[C@H](C)[C@H](CN(C)S(C)(=O)=O)O3)cc1 | inactive
